Assay outcomes: PubChem BioAssay, National Center for Advancing Translational Sciences (NCATS)
HP1b chromo inh – HTS for Inhibitors of HP1-beta Chromodomain Interactions with Methylated Histone Tails. actives 0.56% (n = 390,000). Potency, µM (titrated, usually from 114 µM), most hits filed as inhibitors. AlphaScreen HP1-beta / biotin-H3K9me3 peptide binding; also: nearly all actives have a fitted effect of over 70% in size
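HP1-beta protein (50 nM final) preincubated 30 min at room temperature with biotinylated H3(1-18)K9me3 peptide (50 nM) in PBS pH 7.4, 0.01% Tween-20, then compound added for 30 min. AlphaScreen streptavidin donor/nickel chelate acceptor beads (10 ug/mL final), 30 min dark, luminescence read.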
Sfp inh – qHTS Assay for Inhibitors of Bacillus subtilis Sfp phosphopantetheinyl transferase (PPTase) | Biochemical Sfp PPTase activity, qHTS | Potency, µM, actives largely listed as inhibitors | actives 3.5% (n = 310,000) | AID 1490, 2009;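 also: the enzyme is Sfp with the accession as filed and its product quenches rhodamine fluorescence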
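Compounds were incubated with enzyme (final 15 nM) for 15 min at room temperature before substrate addition started the reaction. Fluorescence at 525 nm excitation, 598 nm emission was recorded immediately and after 30 minutes.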
BAZ2B inh – qHTS Assay for Inhibitors of BAZ2B; Bromodomain adjacent to zinc finger domain protein 2B (Homo sapiens), Q9UIF8; AlphaScreen BAZ2B-H3K14Ac peptide displacement; Potency, µM (series often up to 114 µM), hits mostly inhibitors; actives 4.4% (n = 360,000); also: nearly all actives have a fitted effect of over 60% in size
Target sequence (Q9UIF8 whole entry, looked up, the tested form may be a part): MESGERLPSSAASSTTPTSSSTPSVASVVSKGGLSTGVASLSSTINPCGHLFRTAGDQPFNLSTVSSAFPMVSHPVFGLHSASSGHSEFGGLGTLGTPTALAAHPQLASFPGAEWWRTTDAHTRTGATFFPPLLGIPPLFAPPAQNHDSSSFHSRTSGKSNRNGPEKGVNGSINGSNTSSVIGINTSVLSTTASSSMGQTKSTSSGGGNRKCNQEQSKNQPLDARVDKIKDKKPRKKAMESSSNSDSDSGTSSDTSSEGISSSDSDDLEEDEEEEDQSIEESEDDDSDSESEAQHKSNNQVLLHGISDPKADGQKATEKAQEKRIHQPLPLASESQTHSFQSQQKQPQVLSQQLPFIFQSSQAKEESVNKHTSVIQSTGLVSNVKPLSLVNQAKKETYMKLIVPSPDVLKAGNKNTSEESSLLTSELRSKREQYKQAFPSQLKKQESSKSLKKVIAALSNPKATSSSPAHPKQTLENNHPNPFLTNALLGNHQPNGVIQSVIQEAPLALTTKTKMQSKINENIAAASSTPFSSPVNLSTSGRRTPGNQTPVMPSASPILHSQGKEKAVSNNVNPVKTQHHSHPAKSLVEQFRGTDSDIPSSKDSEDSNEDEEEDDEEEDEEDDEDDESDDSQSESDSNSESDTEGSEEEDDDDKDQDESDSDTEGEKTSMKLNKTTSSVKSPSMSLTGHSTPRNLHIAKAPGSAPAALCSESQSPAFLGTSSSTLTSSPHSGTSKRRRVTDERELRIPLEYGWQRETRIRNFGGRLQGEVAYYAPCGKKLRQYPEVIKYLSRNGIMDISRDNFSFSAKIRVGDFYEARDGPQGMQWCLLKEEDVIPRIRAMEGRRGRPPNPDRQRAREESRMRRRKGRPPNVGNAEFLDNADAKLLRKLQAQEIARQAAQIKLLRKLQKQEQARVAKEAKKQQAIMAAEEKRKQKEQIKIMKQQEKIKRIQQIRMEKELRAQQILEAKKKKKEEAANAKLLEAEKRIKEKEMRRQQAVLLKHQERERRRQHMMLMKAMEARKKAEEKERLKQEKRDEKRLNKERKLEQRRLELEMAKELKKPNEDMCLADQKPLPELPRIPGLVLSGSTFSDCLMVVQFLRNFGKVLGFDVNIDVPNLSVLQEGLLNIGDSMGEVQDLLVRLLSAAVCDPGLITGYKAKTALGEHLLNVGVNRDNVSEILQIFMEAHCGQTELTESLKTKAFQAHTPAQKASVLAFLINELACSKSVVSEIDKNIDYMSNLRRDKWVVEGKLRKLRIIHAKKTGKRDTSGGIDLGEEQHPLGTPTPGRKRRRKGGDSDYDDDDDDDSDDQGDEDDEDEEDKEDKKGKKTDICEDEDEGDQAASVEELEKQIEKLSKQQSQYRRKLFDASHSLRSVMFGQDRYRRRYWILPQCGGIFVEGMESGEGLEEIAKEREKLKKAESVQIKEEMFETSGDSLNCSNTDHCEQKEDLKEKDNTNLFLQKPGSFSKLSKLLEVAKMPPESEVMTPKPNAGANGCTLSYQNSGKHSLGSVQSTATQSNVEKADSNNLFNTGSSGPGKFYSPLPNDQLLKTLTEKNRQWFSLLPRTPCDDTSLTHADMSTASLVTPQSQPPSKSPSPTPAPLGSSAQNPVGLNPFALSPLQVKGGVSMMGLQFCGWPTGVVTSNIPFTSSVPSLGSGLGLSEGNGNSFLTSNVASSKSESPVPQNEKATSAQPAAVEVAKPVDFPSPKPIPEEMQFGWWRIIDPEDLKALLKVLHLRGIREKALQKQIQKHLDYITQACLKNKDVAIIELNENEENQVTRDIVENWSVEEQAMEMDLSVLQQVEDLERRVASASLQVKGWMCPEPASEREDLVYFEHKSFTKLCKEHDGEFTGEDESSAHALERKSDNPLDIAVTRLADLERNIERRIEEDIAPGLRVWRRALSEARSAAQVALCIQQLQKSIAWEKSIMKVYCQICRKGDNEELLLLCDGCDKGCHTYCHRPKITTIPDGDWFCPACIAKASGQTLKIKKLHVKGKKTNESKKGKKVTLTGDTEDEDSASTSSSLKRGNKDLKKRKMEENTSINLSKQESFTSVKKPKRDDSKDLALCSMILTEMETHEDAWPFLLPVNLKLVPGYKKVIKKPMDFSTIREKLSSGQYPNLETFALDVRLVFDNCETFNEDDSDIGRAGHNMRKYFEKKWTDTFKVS
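Compounds, titrated to a top concentration of 110 uM, were incubated 30 min at room temperature with preformed BAZ2B/acetyl-K14 H3 peptide complex (50 nM each). Proximity signal was measured by AlphaScreen after 20 min with beads.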
G9a block – qHTS Assay for Inhibitors of Histone Lysine Methyltransferase G9a; AID 504332, 2011; actives 8.8% (n = 350,000); Potency, µM (highest dose often 102 µM), hits mostly inhibitors; G9a H3K9 monomethylation, AlphaScreen, 2 h; also: nearly all actives have a fitted effect of over 75% in size
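G9a (20 nM) was preincubated 15 min with compound, then reacted 2 h at room temperature with 500 nM biotin-H3K9 peptide and 20 µM SAM. Monomethyl-H3K9 detected by AlphaScreen using anti-H3K9me1 antibody.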
L3MBTL1 block – qHTS Assay for the Inhibitors of L3MBTL1; Lethal(3)malignant brain tumor-like protein 1 (Homo sapiens), Q9Y468; actives 0.66% (n = 230,000); AlphaScreen L3MBTL1–H3K9me1 peptide binding; Potency, µM (titrated, usually from 57.1 µM), actives largely listed as inhibitors; also: nearly all actives have a fitted effect of over 60% in size
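Displacement of a biotinylated histone H3(1-15) peptide monomethylated at Lys9 (75 nM) from L3MBTL1 (50 nM) was measured by AlphaScreen after a 30 min room-temperature compound incubation; cefsulodin titration served as intraplate control.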
JMJD2A Tudor – qHTS Assay for Inhibitors of JMJD2A-Tudor Domain; Lysine-specific demethylase 4A (Homo sapiens), O75164; AlphaScreen JMJD2A-Tudor / H3K4me3 peptide binding; Potency, µM (top dose mostly 114 µM), usual class: inhibitors; actives 4.4% (n = 390,000); also: nearly all actives have a fitted effect of over 50% in size
Of the large screens only hits and unclear results are named; the others gave an inactive call. An excerpt weighted towards active compounds, which were near 12% of everything screened. Calls follow the shape of the dose curve; as a rule, active = well fitted curve in the direction sought with a large enough effect; inconclusive = small, poorly fitted or top-dose-only effect, or another doubt; inactive = no such curve, though single readings can be large; an effect the other way counts as inactive or inconclusive.

COc1ccc(C2C3=C(Nc4ncnn42)c2ccccc2CC3)cc1OC (stereo unspecified)	G9a block inconclusive (no result: HP1b chromo inh, JMJD2A Tudor)
Cc1cnc(CNc2cc(-c3ccoc3)ncn2)cn1	Sfp inh 28µM (no result: HP1b chromo inh, BAZ2B inh, G9a block, L3MBTL1 block, JMJD2A Tudor)
O=C(Nc1ccn(Cc2c(F)c(F)c(F)c(F)c2F)n1)c1cccc(Cn2cc([N+](=O)[O-])cn2)c1	Sfp inh inconclusive (no result: L3MBTL1 block)
O=C(NCCN1CCN(Cc2ccccc2)CC1)C1c2ccccc2C(=O)N2CCc3ccccc3C12 (stereo unspecified)	none
O=C(Cn1cc(S(=O)(=O)Cc2cccc(Cl)c2)c2ccccc21)Nc1ccccc1C(F)(F)F	none (no result: Sfp inh, L3MBTL1 block)
Cc1[nH]n(C(N)=S)c(=O)c1N=Nc1cccc([N+](=O)[O-])c1C	BAZ2B inh inconclusive, G9a block 56.2µM, JMJD2A Tudor inconclusive (no result: L3MBTL1 block)
Cc1ccc(-c2nc3ccccn3c2Nc2ccccc2C)s1	G9a block inconclusive, JMJD2A Tudor inconclusive (no result: Sfp inh, BAZ2B inh, L3MBTL1 block)
CCOC(=O)Cc1cc(=O)n2[nH]c(C)cc2n1	BAZ2B inh inconclusive, JMJD2A Tudor 16µM
CCCSc1nc2sc3c(c2c(=O)n1-c1ccc(C)cc1)CCCC3	none (no result: Sfp inh, L3MBTL1 block)
COc1cccc(C2=NOC(C(=O)N3CCc4ccccc4C3)C2)c1 (stereo unspecified)	G9a block 7.9µM
NC(=O)c1ccccc1NC(=O)CSC1=NCCS1	G9a block 50µM (no result: L3MBTL1 block)
COc1cc(OC)c(N(C)C(=O)c2sc3nc4n(c(=O)c3c2C)CCCC4)cc1Cl	G9a block inconclusive (no result: Sfp inh, L3MBTL1 block)
CC[C@]12c3[nH]c4ccc(Cl)cc4c3CCN1C(=O)[C@@H](CC(=O)NCCCn1ccnc1)C[C@@H]2C(=O)N1CCN(C(=O)c2ccco2)CC1	none (no result: Sfp inh, BAZ2B inh, G9a block)
Cc1cccc(NC(=S)NNc2cccc(Cl)c2)c1	HP1b chromo inh 10µM, BAZ2B inh 10µM, G9a block 32µM, JMJD2A Tudor 56µM (no result: L3MBTL1 block)
Cc1nnc(NC(=O)c2ccc3c(c2)OCO3)s1	none
N#Cc1nc(COc2ccccc2F)oc1NCCCn1ccnc1	BAZ2B inh inconclusive, G9a block 31.6µM, L3MBTL1 block inconclusive, JMJD2A Tudor inconclusive
CCN1CCN(Cc2ccc(NC(=O)c3cc(NC(=O)c4cc(-c5ccc(OC)cc5)n[nH]4)cc(OC)c3)cc2C(F)(F)F)CC1	Sfp inh inconclusive, BAZ2B inh inconclusive, G9a block inconclusive, JMJD2A Tudor inconclusive (no result: L3MBTL1 block)
CCOC(=O)c1c(C)[nH]c(C)c1C(=O)COC(=O)c1cc(OC)cc(OC)c1	BAZ2B inh inconclusive, G9a block inconclusive, JMJD2A Tudor inconclusive
CCc1nnc(NC(=O)CSc2nnc(-c3cc4ccccc4cc3O)n2CC)s1	G9a block 28µM
O=[N+]([O-])c1ccc(C(c2sc3nc(-c4ccco4)nn3c2O)N2CCN(Cc3ccccc3)CC2)cc1 (stereo unspecified)	BAZ2B inh inconclusive, G9a block inconclusive, JMJD2A Tudor inconclusive (no result: Sfp inh, L3MBTL1 block)
COc1cccc(N2C(=O)C(CC(=O)Nc3cccc(F)c3)N(C3CCCC3)C2=O)c1 (stereo unspecified)	G9a block inconclusive (no result: Sfp inh, L3MBTL1 block)
COc1ccc(NS(=O)(=O)c2ccc(C(=O)N3CCN(c4ccc(F)cc4)CC3)cc2)cc1	none (no result: Sfp inh, BAZ2B inh, G9a block)
COc1ccc(C2NC3=C(CCC3)C3(C#N)C4(N=C(N)C23C#N)OCCO4)cc1 (stereo unspecified)	none
CCCCCOC(=O)Cn1c(=O)c2c(nc(N3CCOCC3)n2C)n(C)c1=O	G9a block 10µM, JMJD2A Tudor inconclusive (no result: L3MBTL1 block)
O=C(CCNC(=O)c1ccc(Cl)cc1)NCC(c1ccco1)N1CCCC1 (stereo unspecified)	none (no result: Sfp inh)
C=CCC1=C/C(=C\c2c(N)n3nc(CC(=O)N4CCCC4)sc3nc2=O)C=C(OC)C1=O	BAZ2B inh 79µM (no result: L3MBTL1 block)
COc1ccccc1Nc1nc(-c2ccc(F)cc2)c2c(n1)-c1ccccc1OC2	G9a block inconclusive (no result: Sfp inh, L3MBTL1 block)
Nn1c(SCc2cn3cc(Cl)ccc3n2)nnc1-c1ccncc1	G9a block 45µM
COc1cc(C(=O)Nn2cnnc2)ccc1OC(F)F	none (no result: L3MBTL1 block)
N#Cc1ccccc1NC(=O)CN(Cc1ccccc1)Cc1ccccc1	none (no result: L3MBTL1 block)
CCOc1cc(Br)c(C2C(C(=O)OC)=C(C)NC3=C2C(=O)c2ccccc23)cc1OCC (stereo unspecified)	BAZ2B inh 32µM, G9a block 18µM (no result: Sfp inh, L3MBTL1 block)
O=C(c1ccc(Cl)c([N+](=O)[O-])c1)N1CCN(c2ccccn2)CC1	none
CC1/C=C/C=C/C=C/C=C/C=C/C=C/C=C/C(OC2OC(C)C(O)C(N)C2O)CC2O[C@@](O)(CC(O)CC(O)C(O)CCC(O)CC(O)CC(=O)OC(C)[C@H](C)C1O)CC(O)C2C(=O)O (stereo partly specified)	G9a block inconclusive (no result: HP1b chromo inh, BAZ2B inh, L3MBTL1 block, JMJD2A Tudor)
Cc1ccc(S(=O)(=O)N2CCOCC2)cc1NC(=O)CNCC1CCCCC1	G9a block 10µM, JMJD2A Tudor 4µM (no result: BAZ2B inh)
O=C(OCC(=O)N1CCN(c2ccccc2)CC1)c1ccc(Cl)nc1	G9a block inconclusive (no result: Sfp inh)
Cc1ccc(S(=O)(=O)NCC(c2ccccc2)N2CCCCC2)cc1 (stereo unspecified)	none (no result: G9a block)
c1cncc(CNc2cc(-c3ccoc3)ncn2)c1	Sfp inh 56µM (no result: HP1b chromo inh, BAZ2B inh, L3MBTL1 block, JMJD2A Tudor)
CCOc1ccccc1NC(=O)CSc1nc(N)c(C#N)cc1C#N	G9a block inconclusive
CCN=C1NN=C(c2ccc(C)cc2)CS1	Sfp inh inconclusive, G9a block 32µM
COc1cccc(C2C(=O)c3ccccc3C2=O)c1	G9a block 50µM
O=C(COc1ccc(/C=N/NS(=O)(=O)c2ccccc2)cc1)Nc1cccc(Cl)c1	G9a block 50µM
Cc1cccc(N2CCN(C(=O)c3c(C)oc4nc(C)nc(N5CCCC5)c34)CC2C)c1 (stereo unspecified)	G9a block inconclusive (no result: Sfp inh, L3MBTL1 block)
COCCNC(=O)CSc1nc2nn(-c3ccccc3)c(=O)c-2c2n1CCCCC2	JMJD2A Tudor 56.2µM
COCCSc1nc(N)c2c3c(sc2n1)CN(C)CC3	none (no result: G9a block)
Fc1ccccc1N=C1NN=C(c2ccccc2)CS1	Sfp inh inconclusive, G9a block inconclusive
